Hits are enriched below; roughly 2.3% of the tested compounds scored in any of these assays.
Glioma ERSR ind = qHTS for Inducers of the Endoplasmic Reticulum Stress Response (ERSR) in Human Glioma: qHTS | U87-MG GRP78 promoter luciferase reporter, 16 h | Potency, µM, most hits filed as activators | actives 0.02% (n = 420,000) | AID 602332, 2012; also: series mostly up to about 76 µM; nearly all actives have a fitted effect of over 35% in size
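Stably transfected U87-MG glioma cells carrying a GRP78-based luciferase sensor; 16 h compound incubation. Luminescence end-point read 10 min after Bright-Glo addition at room temperature.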
ALOX12 inh = Primary qHTS assay for inhibitors of human arachidonate 12S-lipoxygenase (ALOX12): Round 2; Polyunsaturated fatty acid lipoxygenase ALOX12 (Homo sapiens), P18054; purified 12hLO, xylenol orange hydroperoxide absorbance; Potency, µM (doses to about 108 µM), hits mostly inhibitors; actives 1.1% (n = 580,000)
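Hydroperoxide product was detected by ferrous iron/xylenol orange as the 573 to 405 nm absorbance ratio. Arachidonic acid at 40 uM (final) was turned over for 30 min at room temperature by 150 nM human 12hLO, pH 7.0 Hepes buffer, after 15 min compound preincubation.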
GLS inhibitor = qHTS for Inhibitors of Glutaminase (GLS). Glutaminase kidney isoform, mitochondrial (Homo sapiens), O94925. GLS enzymatic activity, qHTS titration. Potency, µM (series often up to 45.5 µM), hits mostly inhibitors. actives 0.21% (n = 410,000)
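hKGA; 45 mM KH2PO4 pH 8.2 + 0.02% Tween-20; cpd via pin tool; 1 mM Gln soln; GluOx/HRP/Amplex Red; RT 30 min; fluor. t0 & final.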
GLP-1R inv ag = qHTS of GLP-1 Receptor Inverse Agonists (Inhibition Mode); Glucagon-like peptide 1 receptor (Homo sapiens), P43220; HEK293 GLP-1R CRE-luciferase, luminescence, 24 h; GLP-1R form is constitutively active; Potency, µM (titrated, usually from 38.3 µM), hits mostly inhibitors; actives 1.6% (n = 410,000); AID 624417, 2012; also: nearly all actives have a fitted effect of over 55% in size
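qHTS in 1536-well format: reporter HEK293 cells expressing constitutive GLP-1R activity in DMEM + 10% Nu serum, 24 hr with compounds at 37 deg C, luminescence read after 12 min with detection reagent.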
PTHR1 agonist = qHTS for PTHR1 Agonists: Primary Screen | HEK293 GP2 PTHR1 cells, GloSensor cAMP luminescence, 1 h | actives 0.075% (n = 410,000) | Parathyroid hormone/parathyroid hormone-related peptide receptor (Homo sapiens), Q03431 | Potency, µM (highest dose often 115 µM), hits mostly activators | AID 743266, 2014; also: nearly all actives have a fitted effect of over 55% in size
Target sequence (Q03431 whole entry, looked up): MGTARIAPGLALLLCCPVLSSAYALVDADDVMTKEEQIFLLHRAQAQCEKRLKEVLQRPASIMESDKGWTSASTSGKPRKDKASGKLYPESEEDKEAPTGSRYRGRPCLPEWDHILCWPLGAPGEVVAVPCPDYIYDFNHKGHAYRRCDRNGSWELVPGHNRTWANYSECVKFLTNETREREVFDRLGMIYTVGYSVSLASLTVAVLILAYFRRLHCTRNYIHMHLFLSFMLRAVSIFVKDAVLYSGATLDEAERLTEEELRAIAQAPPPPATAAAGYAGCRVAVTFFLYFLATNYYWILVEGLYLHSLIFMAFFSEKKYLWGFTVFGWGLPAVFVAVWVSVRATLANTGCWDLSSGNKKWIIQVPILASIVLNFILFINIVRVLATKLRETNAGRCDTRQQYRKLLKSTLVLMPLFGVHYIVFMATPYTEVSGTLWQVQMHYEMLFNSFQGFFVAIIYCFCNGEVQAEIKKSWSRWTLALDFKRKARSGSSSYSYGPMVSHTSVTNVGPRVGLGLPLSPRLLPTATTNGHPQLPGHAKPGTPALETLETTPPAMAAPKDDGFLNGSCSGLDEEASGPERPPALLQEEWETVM
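HEK-293-derived GP2 cells expressing PTHR1 and a GloSensor cAMP reporter, 3,000/well, plated overnight, given luciferin plus IBMX (each 0.5 mM as added) for 1 h at 37 °C, then compound for 1 h at 37 °C. Luminescence was read after 15 min at room temperature.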
GLP1R ag = qHTS of GLP-1 Receptor Agonists; Glucagon-like peptide 1 receptor (Homo sapiens), P43220; HEK293 GLP-1R CRE-luciferase, luminescence, 4-6 h; cells express a hypersensitive GLP-1R form; Potency, µM (doses to about 45.6 µM), hits mostly activators; actives 0.007% (n = 380,000); AID 624172, 2012
Numbers stand for hits; . = inactive; ? = inconclusive; / = no result shown; ! = not active in a repeat; [ ] = another dose, or the depositor's remark. Calls follow the shape of the dose curve; as a rule, active = well fitted curve in the direction sought with a large enough effect; inconclusive = small, poorly fitted or top-dose-only effect, or another doubt; inactive = no such curve, though single readings can be large; an effect the other way counts as inactive or inconclusive.

SMILES | Glioma ERSR ind | ALOX12 inh | GLS inhibitor | GLP-1R inv ag | PTHR1 agonist | GLP1R ag
CN(C)/C=C\C(=O)c1ccc(Br)cc1 | / | 4µM | / | / | / | /
COC(=O)Cc1cc(=O)n2[nH]cnc2n1 | . | 6.31µM | . | . | . | .
Cc1ccc(C)c(C(=O)CSc2nnnn2C(C)C)c1 | . | . | . | . | . | .
CCCCN1C(=O)C2(CCN(C(=O)CC(C)(C)C)CC2)Nc2ccccc21 | / | . | / | / | / | /
CCN(CC)S(=O)(=O)c1cccc(C(=O)NCCc2ccccc2)c1 | . | . | . | . | . | .
COc1ccc2c3c(ccc2c1)C(=O)/C(=C/O)CC3 | . | 25µM | ? | . | . | .
O=C(CN1C(=O)/C(=C\c2ccco2)SC1=S)Nc1ccc(O)cc1C(=O)O | . | 25.1µM | ? | . | . | .
Cc1cc(C)c(S(=O)(=O)Nc2cnc3ccccc3c2)c(C)c1 | . | 15.8µM! | . | ? | . | .
COc1cc(/C=C2/C(=O)NN(c3ccc(Cl)cc3)C2=O)ccc1OC(=O)c1ccco1 | . | 8.9µM | . | ? | . | .
COc1cccc2cc(C(=O)Oc3ccccc3)c(=O)oc12 | . | . | . | . | . | .
COC(=O)C1=C(C)N(Cc2ccccc2)C(=S)N[C@H]1c1cccc(C(F)(F)F)c1 | . | ? | . | ? | . | .
COc1ccc2nc(COC(=O)c3cccs3)c(C(C)=O)[n+]([O-])c2c1 | . | 32µM | . | . | . | .
CCOc1ccc(CC(=O)N2CCN(c3cc(-c4cccs4)[nH]n3)CC2)cc1OCC | / | . | / | / | / | /
CCC(C)N(CCNC(=O)c1ccc2c(c1)NC(=O)c1ccccc1S2)C1CCCCC1 (configuration not stated) | . | . | . | 3.5µM | ? | .
c1ccc(-c2cc3nc(NCc4ccc5c(c4)OCO5)ccn3n2)cc1 | . | . | . | ? | . | .
O=C1NCc2ccccc2CC12CCCN2Cc1cc(F)ccc1F (configuration not stated) | / | .[6.33 µM] | / | / | / | /
CCOCCCNC(=O)c1ccc(NC(=O)C23CC4CC(CC(C4)C2)C3)cc1 | / | . | / | / | / | /
CCN1CCN(CC(=O)Nc2sc3c(c2C#N)CCC(C)C3)CC1 (configuration not stated) | . | . | . | 2µM | . | .
Cn1c(SCC(=O)NCc2ccc3c(c2)OCCCO3)nnc1-c1cccs1 | / | . | / | / | / | /
C=CCC[C@H](Cc1ccc(F)cc1)C(=O)OC[C@@H](Cc1c[nH]c2ccccc12)NC(=O)[C@@H](CC=C)CC(=O)N[C@@H](CO)Cc1ccccc1 | . | ? | . | 7.08µM | . | .
COC(CNC(=O)Cc1c(C)nc2cc(-c3ccccc3)nn2c1C)OC | / | . | / | / | / | /
CCOc1ccccc1CN1CCc2nc(N3CCN(c4ccccc4F)CC3)ncc2C1 | . | ? | . | 10µM | . | /
O=C(N/N=C/c1c[nH]c2ccccc12)c1ccn(Cc2ccc(Cl)cc2)n1 | . | . | . | ? | . | .
COc1cc(NC(=O)N2CCc3nc(Nc4cc(Cl)cc(Cl)c4)ncc3C2)cc(OC)c1OC | . | . | . | 10µM | . | .
COC(=O)C(=Nc1ccccc1)/C(C(=O)C(=O)N(C)c1ccccc1)=C(\O)c1ccccc1 | . | 12.6µM | . | . | . | .
SMILES | Glioma ERSR ind | ALOX12 inh | GLS inhibitor | GLP-1R inv ag | PTHR1 agonist | GLP1R ag
O=C(COC(=O)c1cccc(NC(=O)c2cccs2)c1)c1ccccc1 | / | . | / | / | / | /
COc1cc(C(=O)O)c2c(c1C)OC(=O)c1c(C)cc(O)c(C=O)c1O2 | . | . | 5.6µM | . | . | .
O=C(Oc1c(Cl)cc(Cl)c2cccnc12)c1cccc([N+](=O)[O-])c1 | . | / | . | 12.6µM | . | .
Clc1ccc(-c2nnc(NC3=NCCCCC3)o2)cc1 | . | . | . | 4.5µM | . | .
Cc1cccc(S(=O)(=O)N(CC(=O)Nc2ccccc2C)Cc2ccco2)c1 | . | . | . | 8.9µM | . | .
Cc1ccc(NCC(=O)N=Nc2c(O)[nH]c3ccc([N+](=O)[O-])cc23)cc1 | 39.8µM | . | . | . | ? | .
C=CCSc1ccccc1NC(=O)c1sccc1C | / | . | / | / | / | /
COc1cc(NC(=O)c2nccnc2N)cc(C(=O)Nc2cccc(C(F)(F)F)c2)c1 | . | . | . | . | . | .
CCc1noc2nc(C)nc(N3CCCC(C(=O)NCc4ccccc4F)C3)c12 (configuration not stated) | / | . | / | / | / | /
COC(=O)CN(C(=S)Nc1ccc(F)cc1)C1CC(=O)N(c2ccc(OC)cc2)C1=O (configuration not stated) | . | 31.6µM | . | . | . | .
O=[N+]([O-])c1ccc2c(c1)C(N1CCOCC1)/C(=C/COc1ccc3ccccc3c1Br)O2 (configuration not stated) | . | . | . | 2.8µM | . | .
NC(=O)c1nsc(C(=O)N(Cc2ccc(F)cc2)C(C(=O)NC2CCCC2)c2ccco2)c1N (configuration not stated) | . | . | . | . | . | .
COCCn1c(N2CCN(CCO)CC2)nc2c1c(=O)[nH]c(=O)n2C | / | . | / | / | / | /
COP(=O)(OC)c1nc(-c2ccc([N+](=O)[O-])cc2)oc1NCc1ccccc1 | / | . | / | / | / | /
Cc1cc2cc(CNC(=S)Nc3cccc(Br)c3)ccc2[nH]1 | / | 28.2µM | / | / | / | /
CCCCc1c(C)nn(-c2nnc3c4ccccc4n(CC)c3n2)c1C | . | . | . | 10µM | . | .
CCNc1nc(-c2ccc3c(c2)CCC(=O)N3)cs1 | / | 20µM | / | / | / | /
CCn1c(SCc2ccccc2)nnc1C1CCN(S(=O)(=O)c2ccc(OC)cc2)CC1 | . | . | . | . | . | .
NC(=O)[C@H]1CC2(CC(c3cccc(NC(=O)COc4ccc(Cl)cc4)c3)=NO2)CN1C(=O)C(c1ccccc1)c1ccccc1 (some centres not stated) | . | . | . | 5.6µM | . | .
COC(=O)c1cc(OC(=O)c2ccncc2)cc(C(=O)OC)c1 | / | . | / | / | / | /
COc1ccc(OC)c(-n2c(-c3cccc(C)c3)n[nH]c2=S)c1 | . | 35.5µM | ? | . | . | .
NC(=S)NN=C1c2ccccc2-c2cc(Br)ccc21 | . | 39.8µM | . | ? | . | .

Screening results as filed in PubChem.
